# Reference: PubChem BioAssay (NCATS)
# Values without a mark were called inactive. Records with an inconclusive call do not appear. A call without a number means that no potency is given here. Calls of active or inactive are those of the source. The call rests on the fitted dose curve; in most records, active means well fitted curve in the direction sought with a large enough effect; inconclusive means small, poorly fitted or top-dose-only effect, or another doubt; inactive means no such curve, though single readings can be large; an effect the other way counts as inactive or inconclusive.
# Key:
# [1] = Validation qHTS assay for inhibitors of Activation Induced Cytidine Deaminase (AID): UDG Counterscreen signal (AID 1347427)
# In short: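 Counterscreen read of UDG activity (2 U/mL, 4/3x) in the FRET deamination format with AID (1 uM, 4/3x), DJC20/DJC23 substrates (250 nM, 4x), 4 h at room temperature. NaOH stop, fluorescence at 560 ex/665 em.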
# [2] = target: Single-stranded DNA cytosine deaminase (Homo sapiens) (UniProt Q9GZX7); assay: Validation qHTS assay for inhibitors of Activation Induced Cytidine Deaminase (AID): AID signal (AID 1347429)
# Sequence of Single-stranded DNA cytosine deaminase (Homo sapiens) (Q9GZX7 whole entry, looked up): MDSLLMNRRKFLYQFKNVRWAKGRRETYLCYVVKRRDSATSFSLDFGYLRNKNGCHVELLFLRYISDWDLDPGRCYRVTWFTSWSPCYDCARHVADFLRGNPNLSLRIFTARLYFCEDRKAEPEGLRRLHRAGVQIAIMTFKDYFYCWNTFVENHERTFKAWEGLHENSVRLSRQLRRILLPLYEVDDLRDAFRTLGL
# In short: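 FRET deamination assay: 1 uM AID (4/3x stock) with UDG, compound up to 114 uM, then 250 nM DJC20/DJC23 substrate (4x stock) for 4 hr at room temperature. NaOH added, 30 min; fluorescence read 540/590 nm.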
# [3] = target: Calcium and integrin-binding protein 1 (Homo sapiens) (UniProt Q99828); assay: Validation qHTS for Identification of Calcium Integrin Binding protein 1 (CIB1) Competitor (AID 1508618)
# Sequence of Calcium and integrin-binding protein 1 (Homo sapiens) (Q99828 whole entry, looked up): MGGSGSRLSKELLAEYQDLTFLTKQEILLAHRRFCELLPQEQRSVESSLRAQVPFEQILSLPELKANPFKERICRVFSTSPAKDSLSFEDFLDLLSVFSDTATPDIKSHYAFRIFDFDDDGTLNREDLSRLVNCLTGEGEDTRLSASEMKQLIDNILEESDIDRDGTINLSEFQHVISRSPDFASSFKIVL
# Excerpt: Assay Provider: Ulhas P. Naik, PhD
# Sidney Kimmel Medical College
# Thomas Jefferson University, Philadelphia, PA
# Primary function of platelets is to maintain hemostasis. At the site of vascular injury, platelets adhere to adhesive proteins such as collagen and von Willebrand factor. Adherent platelets are activated and generate soluble platelet agonists such as thrombin, ADP and thromboxane A2. Following exposure of circulating platelets to these agonists, results in platelet shape change, granule secretion and activation of platelet integrin alphaIIb-beta3. Ligand binding to activated integrin alphaIIb-beta3 triggers outside-in signaling, leading to platelet aggregation, stabilization of platelet plug, and clot retraction. Upon atherosclerotic plaque rupture also causes platelet plug formation, which underlies a number of cardiovascular diseases such as myocardial infraction and stroke. A number of anti-platelet drugs such as aspirin, clopidogrel, prasugrel, vorapaxar, and eptifibatide are currently available to prevent the thrombotic complications. However, these anti-platelet agents have several limitations including inherent variability in individual responses, developing resistance, and serious bleeding side effects. […]
# To develop fluorescence polarization (FP) assay using fluorescently labeled alphaIIb peptide and CIB1 protein. […]
# 7; Detection; Ex 480/ Em 540; ViewLux Fluorescence Read […]
# [4] = Counterscreen qHTS for small molecule stabilizers of the endoplasmic reticulum resident proteome: GLuc-NoTag assay (AID 1508627); further: potency means the concentration at half of the fitted maximal effect
# In short: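 Luminescence of Gaussia luciferase secreted into the medium (coelenterazine, 0.07x final, unlysed cells) was the read-out. Human SH-SY5Y neuroblastoma cells constitutively secreting untagged GLuc received compound for 19 h, then 100 nM thapsigargin for 4 h.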
# [5] = Confirmatory qHTS for small molecule stabilizers of the endoplasmic reticulum resident proteome: Secreted ER Calcium Modulated Protein (SERCaMP) assay (AID 1508628); further: nearly all actives have a fitted effect of over 40% in size; further: potency means the concentration at half of the fitted maximal effect
# In short: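 SH-SY5Y cells stably expressing GLuc-SERCaMP, treated 16 h with compound (primary 1.53, 7.67, 38.3 uM; confirmation 11 concentrations, up to 76.6 uM), then 100 nM thapsigargin for 4 h. Secreted Gaussia luciferase in medium read by coelenterazine luminescence.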
# [6] = Cell Viability qHTS for small molecule stabilizers of the endoplasmic reticulum resident proteome (AID 1508629); details: cell viability counter-screen, 100 nM thapsigargin for final 4 h;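 further: compound exposure about 46 h in total before the viability read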; further: potency means the concentration at half of the fitted maximal effect;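 on max response: human SH-SY5Y neuroblastoma cells carrying the GLuc-SERCaMP reporter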
# [7] = target: Calcium and integrin-binding protein 1 (Homo sapiens) (UniProt Q99828); assay: Primary qHTS for Identification of Calcium Integrin Binding Protein 1 (CIB1) Competitor (AID 1508620); further: potency means the concentration at half of the fitted maximal effect
# In short: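 CIB1-GST (1 uM final) and compound incubated 15 min at room temperature before adding FITC-alphaIIb peptide tracer (100 nM final). Competition for binding read by fluorescence polarization (ex 480, em 540) after another 15 min at room temperature.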
compound,measurement,setting,value
C=CCc1cccc(C=NNC(=O)CN2CCN(Cc3ccccc3)CC2)c1O,outcome,[1],inactive
same,outcome,[2],inactive
same,outcome,[3],inactive
C[C@H]1O[C@@H](n2cc(F)c(=O)[nH]c2=O)[C@H](O)[C@H]1O,outcome,[1],inactive
same,outcome,[2],inactive
O[C@@H](COc1cccc2ncccc12)CN1CCN(C2c3ccccc3[C@@H]3[C@H](c4ccccc42)C3(F)F)CC1 (stereo not given in full),Potency,[4],inactive
O=C(CCCN1CCN(c2ccc(F)cc2)CC1)NC1c2ccccc2CSc2ccccc21 (stereo not given),Potency,[4],39.8 µM (active)
same,Potency,[5],inactive
same,Potency,[6],25.1 µM (active)
Cc1cc(OCCCS(C)(=O)=O)cc(C)c1-c1cccc(COc2ccc3c(c2)OC[C@H]3CC(=O)O)c1,Potency,[7],inactive
Cc1cc2nc3c(=O)[nH]c(=O)nc-3n(CC(O)C(O)C(O)CO)c2cc1C (stereo not given),Potency,[7],6.81 µM (active)
same,Potency,[4],inactive
OC(c1cc(C(F)(F)F)nc2c(C(F)(F)F)cccc12)C1CCCCN1 (stereo not given),Potency,[7],inactive
CC(C)=CCCC(C)=CCCC(C)=CCCC(C)=CCCC(C)=CCCC(C)=CCCC(C)=CCCC(C)=CCCC(C)=CCO,Potency,[7],inactive
same,Potency,[4],inactive
same,Potency,[5],inactive
same,max response,[6],2.98%
O=C1CN2Cc3c(ccc(Cl)c3Cl)N=C2N1,Potency,[7],inactive
c1ccc(CNc2nc(N3CCOc4ccccc43)nc3c2CCCC3)cc1,Potency,[7],inactive
N#CC1(c2cccc(C(=O)Nc3cc(Oc4ccc5nc(NC(=O)C6CC6)sc5n4)ccc3F)c2Cl)CC1,Potency,[7],inactive
CC(=O)Nc1cccc(-n2c(=O)n(C3CC3)c(=O)c3c(Nc4ccc(I)cc4F)n(C)c(=O)c(C)c32)c1,Potency,[7],inactive
COc1cc2nc(-c3cc(F)ccc3O)nc(N[C@@H]3CNC[C@@H]3C(C)(C)O)c2cc1OC,Potency,[7],inactive
CC(=O)OCC(=O)[C@@]1(O)CC[C@H]2[C@@H]3CCC4=CC(=O)C=C[C@]4(C)[C@@H]3[C@@H](O)C[C@@]21C,Potency,[7],inactive
C[C@@H](N)c1ccc(C(=O)Nc2ccnc3[nH]ccc23)cc1,Potency,[7],inactive
CN(C)CC[C@H](CSc1ccccc1)Nc1ccc(S(=O)(=O)NC(=O)c2ccc(N3CCN(Cc4ccccc4-c4ccc(Cl)cc4)CC3)cc2)cc1[N+](=O)[O-],Potency,[7],inactive
CN(C)CCOc1cc(-c2cn[nH]c2)ccc1NC(=O)C1COc2ccccc2O1 (stereo not given),Potency,[7],inactive
COC(=O)N1CCN(Cc2cccc(NC(=O)Nc3ccc(C)nc3)c2F)CC1,Potency,[7],inactive
NS(=O)(=O)c1cc(Cl)c(Cl)c(S(N)(=O)=O)c1,Potency,[7],inactive
same,Potency,[4],inactive
same,Potency,[5],inactive
same,max response,[6],21%
Cc1csc(-c2nnc(Nc3ccc(Oc4ncccc4-c4ccnc(N)n4)cc3)c3ccccc23)c1,Potency,[7],inactive
COc1ccc2c(c1)c(C1=C(c3c[nH]c4ccccc34)C(=O)NC1=O)cn2CCCN(C)C,Potency,[7],inactive
NC1(C(=O)N[C@@H](CCO)c2ccc(Cl)cc2)CCN(c2ncnc3[nH]ccc23)CC1,Potency,[7],inactive
CC(C)N(CCCNC(=O)Nc1ccc(C(C)(C)C)cc1)C[C@H]1O[C@@H](n2cc(Br)c3c(N)ncnc32)[C@H](O)[C@H]1O,Potency,[7],inactive
CC=C1C2C=C(C)CC1(N)c1ccc(=O)[nH]c1C2 (stereo not given),Potency,[7],inactive
O=C(Nc1ccc(OC(F)(F)F)cc1)c1sccc1NCc1ccnc2ccccc12,Potency,[7],inactive
C[C@]12CC[C@@H]3c4ccc(O)cc4CC[C@H]3[C@H]1[C@@H](O)[C@@H](O)[C@H]2O,Potency,[7],inactive
C[C@@H](O)[C@H]1C(=O)N2C(C(=O)OCOC(=O)C(C)(C)C)=C(SC3CN(C4=NCCS4)C3)[C@H](C)[C@H]12,Potency,[7],inactive
COc1ccc(CCN(C)CCCOc2ccc(S(=O)(=O)c3[nH]c4ccccc4c3C(C)C)cc2)cc1OC,Potency,[7],inactive
NC[C@H]1O[C@H](O[C@@H]2[C@@H](O)[C@@H](O[C@H]3O[C@H](CO)[C@@H](O)[C@H](N)[C@@H]3O)[C@H](N)C[C@@H]2N)[C@H](O)[C@@H](O)[C@H]1O,Potency,[7],inactive
CCC[C@H](N[C@@H](C)C(=O)N1[C@@H]2CCCC[C@H]2C[C@H]1C(=O)O)C(=O)OCC,Potency,[7],inactive
CC1C(=O)OC2C(O)C34C5CC(C(C)(C)C)C36C(OC(=O)C6O)OC4(C(=O)O5)C12O (stereo not given),Potency,[7],inactive
CCC(c1ccc(O)cc1)C(CC)c1ccc(O)cc1 (stereo not given),Potency,[7],inactive
CN(C(Cc1ccc(OS(=O)(=O)c2cccc3cnccc23)cc1)C(=O)N1CCN(c2ccccc2)CC1)S(=O)(=O)c1cccc2cnccc12 (stereo not given),Potency,[7],inactive
same,Potency,[5],inactive
Cc1cc(NC(=O)Nc2ccc(N(C)C)cc2)c2cc(F)cc(F)c2n1,Potency,[7],inactive
CNC(=O)c1c(-c2ccc(F)cc2)oc2cc(N(CCO)S(C)(=O)=O)c(C3CC3)cc12,Potency,[7],inactive
COc1cc(CNC(=O)CCCCC=CC(C)C)ccc1O,Potency,[7],inactive
C[C@@H]1O[C@@H](O[C@H]2CC[C@@]3(C)[C@H](CC[C@@H]4[C@H]3C[C@@H](O)[C@]3(C)[C@@H](C5=CC(=O)OC5)CC[C@]43O)C2)C[C@H](O)[C@@H]1O[C@H]1C[C@H](O)[C@H](O[C@H]2C[C@H](O)[C@@H](O)[C@@H](C)O2)[C@H](C)O1 (stereo in doubt),Potency,[7],inactive
COc1ccc(Cn2ccc3ccc(C(=O)NO)cc32)cc1,Potency,[7],inactive
N#Cc1c(N(CC(=O)O)CC(=O)O)sc(C(=O)O)c1CC(=O)O,Potency,[7],inactive
CC1CCN(c2cc(N3CCN(C)CC3)ccc2NC(=O)c2cc(C#N)c[nH]2)CC1,Potency,[7],inactive
CC(C)C[C@H](NC(=O)c1cc2ccccc2s1)C(=O)N1CCN(C(=O)[C@H](CO)NS(=O)(=O)c2ccc(Cl)cc2Cl)CC1,Potency,[7],inactive
same,Potency,[4],44.7 µM (active)
same,Potency,[5],15.8 µM (active)
Fc1ccc(CNc2ncnc3ccc(F)cc23)cc1,Potency,[7],inactive
CCCCN(CCCC)CC(O)c1cc(Cl)cc2c1-c1ccc(Cl)cc1C2=Cc1ccc(Cl)cc1 (stereo not given),Potency,[7],inactive
CN1CCC[C@H]1CCO[C@](C)(c1ccccc1)c1ccc(Cl)cc1,Potency,[7],inactive
same,Potency,[4],inactive
